Results filed as inconclusive are left out. Entries that show only a call come without a potency. The source made the active and inactive calls. Calls come from the whole dose curve; as a rule, active = well fitted inhibition curve with a large enough effect; inconclusive = small, poorly fitted or top-dose-only effect; inactive = flat fitted curve, though single readings scatter.
The compounds below were run against Calcium and integrin-binding protein 1 (Homo sapiens) (UniProt Q99828) (assay: Primary qHTS for Identification of Calcium Integrin Binding Protein 1 (CIB1) Competitor (AID 1508620;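 note: GST tagged CIB1 binding a fluorescein labelled alphaIIb integrin peptide tracer; top concentration of the series differs between compounds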)). Conditions: CIB1-GST / FITC-alphaIIb peptide fluorescence polarization; series mostly up to 114 µM.
In short: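 CIB1-GST (1 uM final) and compound incubated 15 min at room temperature before adding FITC-alphaIIb peptide tracer (100 nM final). Competition for binding read by fluorescence polarization (ex 480, em 540) after another 15 min at room temperature.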

Chain of Calcium and integrin-binding protein 1 (Homo sapiens) (Q99828 whole entry, looked up): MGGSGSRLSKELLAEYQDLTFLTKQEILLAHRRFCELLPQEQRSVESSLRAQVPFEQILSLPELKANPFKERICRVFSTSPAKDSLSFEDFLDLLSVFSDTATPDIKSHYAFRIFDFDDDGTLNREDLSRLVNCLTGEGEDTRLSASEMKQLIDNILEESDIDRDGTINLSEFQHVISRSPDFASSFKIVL

| SMILES | Potency |
| --- | --- |
| Fc1cc(F)cc(Nc2nc(Cl)nc(NC3CCCC3)n2)c1 | inactive |
| N#Cc1ccc(-c2csc(N3CCC(C(N)=O)CC3)n2)cc1 | inactive |
| Cc1cn([C@H]2C[C@H](N[S+](=O)([O-])Cc3ccc(Cl)cc3)[C@@H](CO)O2)c(=O)[nH]c1=O | inactive |
| CN(Cc1ccc(-c2ccc(C#N)cc2)o1)c1ccc(N2CCN(C(=O)OC(C)(C)C)CC2)cc1 | inactive |
| Cc1ccnc(NC(=S)Nc2cccc([S+](=O)([O-])Nc3ccccc3F)c2)c1 | inactive |
| NC(=O)C1CCN(c2nc(-c3ccc4c(c3)CCO4)cs2)CC1 | inactive |
| COC(=O)c1ccccc1NC(=O)c1ccc(F)cc1F | inactive |
| Clc1cccc(-c2ccc3ncnc(NCc4ccc5c(c4)OCO5)c3c2)c1 | inactive |
| Cc1cc2c(s1)c1cnn(Cc3cccc(Br)c3)c(=O)c1n2C | inactive |
| Fc1cc(Nc2nc(-c3ccncc3)nc3ccccc23)ccc1-c1cccc(OC(F)(F)F)c1 | inactive |
| CC(C)(C)OC(=O)Cc1nnc(-c2nc3ccccc3[nH]2)s1 | inactive |
| O=C1Cc2cc(S(=O)(=O)N3CCN(c4ccc(Cl)cc4)CC3)ccc2N1 | inactive |
| O=C1Cc2cc(S(=O)(=O)N3CCN(c4ccc(CO)cc4)CC3)ccc2N1 | inactive |
| NC(=O)C1CCN(c2nc(-c3cccnc3)cs2)CC1 | inactive |
| O=[S+]([O-])(NCC#CCSc1nnc(-c2cccc3ccccc23)o1)c1ccc(F)cc1 | inactive |
| OCC#CCSc1nnc(-c2cccc3ccccc23)o1 | inactive |
| CCOc1ccccc1-c1nnc2n1N=C(c1cc(OC)ccc1OC)CS2 | inactive |
